# Assay results from PubChem BioAssay (NCATS).
# Active and inactive are the calls of the source. No rule for the calls is given here.
# Conditions: Ebola virus entry assay, ratio channel
SMILES,outcome,AC50
CCCCN1CCCC1C(=O)Nc1c(C)cc(C)cc1C (stereo not drawn),inactive,
COc1cc(C(=O)OCCCN2CCCN(CCCOC(=O)c3cc(OC)c(OC)c(OC)c3)CC2)cc(OC)c1OC,,12.6 µM (active)
CCOc1ccccc1O[C@H](c1ccccc1)[C@H]1CNCCO1,,15.8 µM (active)
CN1CCCC(n2nc(Cc3ccc(Cl)cc3)c3ccccc3c2=O)CC1 (stereo not drawn),,3.16 µM (active)
C[C@@H]1CN(CCCn2c3ccccc3c3ccccc32)C[C@H](C)N1,,3.16 µM (active)
CCC(C(=O)OCCOCCN(CC)CC)c1ccccc1 (stereo not drawn),,22.4 µM (active)
Nc1c2c(nc3c1CCC3)CCCC2,inactive,
O=C1NCN(c2ccccc2)C12CCN(CCCC(c1ccc(F)cc1)c1ccc(F)cc1)CC2,,1.26 µM (active)
CCN1C(=O)c2ccccc2C1Nc1ccc(OCCN2CCCCC2)cc1 (stereo not drawn),,15.8 µM (active)
CSc1ccc2c(c1)C(N1CCN(C)CC1)Cc1ccccc1S2 (stereo not drawn),,3.16 µM (active)
CC(C)(C)c1ccc(C(=O)CCCN2CCC(OC(c3ccccc3)c3ccccc3)CC2)cc1,,8.91 µM (active)
CC(C)C[C@@H]1[C@H](c2ccccc2)OC(=O)N1CCCN1CCCCCC1,,8.91 µM (active)
COc1ccc2c(c1)c(CC(=O)O)c(C)n2C(=O)c1ccc(Cl)cc1,inactive,
CN1CCCCC1CCN1c2ccccc2Sc2ccc(S(C)=O)cc21 (stereo not drawn),,7.94 µM (active)
Cc1cc(C(C)(C)C)c(O)c(C)c1CC1=NCCN1,inactive,
C[C@@H](C1=C(CCN(C)C)Cc2ccccc21)c1ccccn1,,10 µM (active)
CN(C)C/C=C(/c1ccc(Br)cc1)c1cccnc1,inactive,
CC(=O)SC[C@@H](Cc1ccccc1)C(=O)NCC(=O)OCc1ccccc1,,28.2 µM (active)
CCCCN(CCCC)CCC(O)c1cc2c(Cl)cc(Cl)cc2c2cc(C(F)(F)F)ccc12 (stereo not drawn),,4.47 µM (active)

SMILES,outcome,AC50
Cc1cc(O)c(C(C)C)cc1Cl,inactive,
CCCCCCCCCCCCCCCC[N+](C)(C)CCN(Cc1ccc(OC)cc1)c1ncccn1,inactive,
CN(C(=O)CN(CCO)CC(=O)N(C)C(C)(C)Cc1ccccc1)C(C)(C)Cc1ccccc1,,5.62 µM (active)
CCCC(C(=O)OCCN(CC)CC)(c1ccccc1)c1ccccc1,,2.24 µM (active)
CCN(CC)CCOC(=O)C(c1ccccc1)C1CCCCC1 (stereo not drawn),,1.58 µM (active)
O=C1NCCN1CCN1CCC(c2cn(-c3ccc(F)cc3)c3ccc(Cl)cc23)CC1,,1 µM (active)
CCCCCCCCCCCCCCCCCCNC(=O)OC1CCN(C(=O)OC[C@H](COC(=O)N(Cc2cccc[n+]2CC)C(=O)c2ccccc2OC)OC)CC1,inactive,
C[C@H]1[C@H]2CC[C@H]3[C@@H]4CC=C5C[C@@H](N(C)C)CC[C@]5(C)[C@H]4CC[C@]23CN1C,,10 µM (active)
CC(C)COCC(CN(Cc1ccccc1)c1ccccc1)N1CCCC1 (stereo not drawn),,2 µM (active)
Cc1cc(C2CCCCC2)n(O)c(=O)c1,inactive,
O=C(CCN1CCN2CCCC2C1)N1c2ccccc2Sc2ccc(Cl)cc21 (stereo not drawn),,10 µM (active)
CN(C)c1ccc(C(=C2C=CC(=[N+](C)C)C=C2)c2ccc(N(C)C)cc2)cc1,,3.55 µM (active)
OCc1cc(C(O)CNCCCCCCOCCCCc2ccccc2)ccc1O (stereo not drawn),,7.08 µM (active)
CC(=O)c1ccc2c(c1)N(CCCN1CCC(CCO)CC1)c1ccccc1S2,,2.82 µM (active)
CCc1cccc(N(C)C(N)=Nc2cccc3ccccc23)c1,,14.1 µM (active)
Nc1ccc2cc3ccc(N)cc3nc2c1,,39.8 µM (active)
CN(C)[C@@H]1C(=O)C(C(=O)NCN2CCCC2)=C(O)[C@@]2(O)C(=O)C3=C(O)c4c(O)cccc4[C@@](C)(O)C3C[C@@H]12 (stereo partly drawn),,11.2 µM (active)
CC(C)(C)c1ccc(C(O)CCCN2CCC(C(O)(c3ccccc3)c3ccccc3)CC2)cc1 (stereo not drawn),,0.891 µM (active)
CN(C)CCOc1ccccc1Cc1ccccc1,,3.16 µM (active)
